# Results taken from PubChem BioAssay.
# For part of these data: Potency and affinity values are given separately.
# Assay: yeast 75Q aggregation reduction – 75Q-TubU reporter (AID 1593)
# Details: Yeast 75Q polyglutamine aggregation reporter
row,SMILES,score
1,O=c1[nH]cc(F)c(=O)[nH]1,0.35
2,CCc1nc(N)nc(N)c1-c1ccc(Cl)cc1,1.35
3,CCc1cccc2c3c([nH]c12)C(CC)(CC(=O)O)OCC3 (centres undefined),1.08
4,Nc1ncn([C@@H]2O[C@H](CO)[C@@H](O)[C@H]2O)c(=O)n1,1.31
5,Cc1ccccc1C(OCCN(C)C)c1ccccc1 (centres undefined),1.23
6,Cc1ccc(C)c(OCCCC(C)(C)C(=O)O)c1,-0.33
7,NC(=O)c1cnccn1,1.27
8,COC1=CC(=O)C[C@@H](C)[C@]12Oc1c(Cl)c(OC)cc(OC)c1C2=O,1
9,CO[C@@]1(NC(=O)Cc2cccs2)C(=O)N2C(C(=O)O)=C(COC(N)=O)CS[C@@H]21,0.25
10,OCCN1CCN(CCCN2c3ccccc3Sc3ccc(C(F)(F)F)cc32)CC1,1.32
11,CN(C)CCOC(c1ccc(Cl)cc1)c1ccccn1 (centres undefined),1.7
12,Cc1onc(-c2c(Cl)cccc2Cl)c1C(=O)N[C@@H]1C(=O)N2[C@@H]1SC(C)(C)[C@@H]2C(=O)O,1.26
13,NS(=O)(=O)c1cc(C2(O)NC(=O)c3ccccc32)ccc1Cl (centres undefined),1.55
14,Cc1ccc(-c2cc(C(F)(F)F)nn2-c2ccc(S(N)(=O)=O)cc2)cc1,-0.03
15,O=S(=O)(O)CCS,1.3
16,COc1ccc(OC)c(C(O)CNC(=O)CN)c1 (centres undefined),1.3
17,Cn1cnc([N+](=O)[O-])c1Sc1ncnc2nc[nH]c12,0.86
18,c1ccc2[nH]c(-c3cscn3)nc2c1,0.53
19,CCCNCC(O)COc1ccccc1C(=O)CCc1ccccc1 (centres undefined),1.02
20,Cc1cn([C@H]2C[C@H](N=[N+]=[N-])[C@@H](CO)O2)c(=O)[nH]c1=O,1.46
21,COc1ccccc1OCC(O)COC(N)=O (centres undefined),1.41
22,OC(CCN1CCCC1)(c1ccccc1)C1CCCCC1 (centres undefined),1.52
23,O=C1C(CCS(=O)c2ccccc2)C(=O)N(c2ccccc2)N1c1ccccc1 (centres undefined),0.1
24,COC(=O)Nc1nc2ccc(C(=O)c3ccccc3)cc2[nH]1,0.63
25,NCc1ccc(S(N)(=O)=O)cc1,1.19
26,Clc1ccc2c(c1)C(N1CCNCC1)=Nc1ccccc1O2,1.21
27,CC(C)(C)NCC(O)COc1cccc2c1C[C@H](O)[C@H](O)C2 (some centres undefined),1.45
28,NS(=O)(=O)c1cc2c(cc1Cl)NC=NS2(=O)=O,1.24

# Assay: restoration of touch response, mutant HTT neurons – whole organism, C. elegans mechanosensory neurons, N-terminal huntingtin (AID 1599)
# Details: C. elegans polyQ-huntingtin mechanosensory neurons, stronger effect = higher value
row,SMILES,rescue above control
1,O=c1[nH]cc(F)c(=O)[nH]1,-13.1
2,CCc1nc(N)nc(N)c1-c1ccc(Cl)cc1,26.6
3,CCc1cccc2c3c([nH]c12)C(CC)(CC(=O)O)OCC3 (centres undefined),-7.42
4,Nc1ncn([C@@H]2O[C@H](CO)[C@@H](O)[C@H]2O)c(=O)n1,17.7
5,Cc1ccccc1C(OCCN(C)C)c1ccccc1 (centres undefined),-6.28
6,Cc1ccc(C)c(OCCCC(C)(C)C(=O)O)c1,6.5
7,NC(=O)c1cnccn1,-9.49
8,COC1=CC(=O)C[C@@H](C)[C@]12Oc1c(Cl)c(OC)cc(OC)c1C2=O,-5.31
9,CO[C@@]1(NC(=O)Cc2cccs2)C(=O)N2C(C(=O)O)=C(COC(N)=O)CS[C@@H]21,-4.75
10,OCCN1CCN(CCCN2c3ccccc3Sc3ccc(C(F)(F)F)cc32)CC1,0
11,CN(C)CCOC(c1ccc(Cl)cc1)c1ccccn1 (centres undefined),-1.97
12,Cc1onc(-c2c(Cl)cccc2Cl)c1C(=O)N[C@@H]1C(=O)N2[C@@H]1SC(C)(C)[C@@H]2C(=O)O,8.15
13,NS(=O)(=O)c1cc(C2(O)NC(=O)c3ccccc32)ccc1Cl (centres undefined),-4.25
14,Cc1ccc(-c2cc(C(F)(F)F)nn2-c2ccc(S(N)(=O)=O)cc2)cc1,17.2
15,O=S(=O)(O)CCS,-8.48
16,COc1ccc(OC)c(C(O)CNC(=O)CN)c1 (centres undefined),-4.55
17,Cn1cnc([N+](=O)[O-])c1Sc1ncnc2nc[nH]c12,-3.67
18,c1ccc2[nH]c(-c3cscn3)nc2c1,-3.36
19,CCCNCC(O)COc1ccccc1C(=O)CCc1ccccc1 (centres undefined),2.07
20,Cc1cn([C@H]2C[C@H](N=[N+]=[N-])[C@@H](CO)O2)c(=O)[nH]c1=O,1.62
21,COc1ccccc1OCC(O)COC(N)=O (centres undefined),1.68
22,OC(CCN1CCCC1)(c1ccccc1)C1CCCCC1 (centres undefined),0.33
23,O=C1C(CCS(=O)c2ccccc2)C(=O)N(c2ccccc2)N1c1ccccc1 (centres undefined),-11.1
24,COC(=O)Nc1nc2ccc(C(=O)c3ccccc3)cc2[nH]1,-9.11
25,NCc1ccc(S(N)(=O)=O)cc1,-7.83
26,Clc1ccc2c(c1)C(N1CCNCC1)=Nc1ccccc1O2,6.68
27,CC(C)(C)NCC(O)COc1cccc2c1C[C@H](O)[C@H](O)C2 (some centres undefined),-2.31
28,NS(=O)(=O)c1cc2c(cc1Cl)NC=NS2(=O)=O,7.98

# Assay: blockers of cytochrome c efflux from mitochondria – biochemical, purified mitochondria (AID 1603);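 further: mouse liver mitochondria challenged with calcium chloride; signal normalized to the plate average as 100%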
# Details: stronger effect = lower value
row,SMILES,cytochrome c release ratio
1,O=c1[nH]cc(F)c(=O)[nH]1,0.98
2,CCc1nc(N)nc(N)c1-c1ccc(Cl)cc1,1.05
3,CCc1cccc2c3c([nH]c12)C(CC)(CC(=O)O)OCC3 (centres undefined),0.88
4,Nc1ncn([C@@H]2O[C@H](CO)[C@@H](O)[C@H]2O)c(=O)n1,1.03
5,Cc1ccccc1C(OCCN(C)C)c1ccccc1 (centres undefined),1.72
6,Cc1ccc(C)c(OCCCC(C)(C)C(=O)O)c1,0.86
7,NC(=O)c1cnccn1,1.22
8,COC1=CC(=O)C[C@@H](C)[C@]12Oc1c(Cl)c(OC)cc(OC)c1C2=O,1.14
9,CO[C@@]1(NC(=O)Cc2cccs2)C(=O)N2C(C(=O)O)=C(COC(N)=O)CS[C@@H]21,0.94
10,OCCN1CCN(CCCN2c3ccccc3Sc3ccc(C(F)(F)F)cc32)CC1,2.24
11,CN(C)CCOC(c1ccc(Cl)cc1)c1ccccn1 (centres undefined),0.83
12,Cc1onc(-c2c(Cl)cccc2Cl)c1C(=O)N[C@@H]1C(=O)N2[C@@H]1SC(C)(C)[C@@H]2C(=O)O,1.34
13,NS(=O)(=O)c1cc(C2(O)NC(=O)c3ccccc32)ccc1Cl (centres undefined),0.9
14,Cc1ccc(-c2cc(C(F)(F)F)nn2-c2ccc(S(N)(=O)=O)cc2)cc1,4.42
15,O=S(=O)(O)CCS,0.92
16,COc1ccc(OC)c(C(O)CNC(=O)CN)c1 (centres undefined),1.63
17,Cn1cnc([N+](=O)[O-])c1Sc1ncnc2nc[nH]c12,0.54
18,c1ccc2[nH]c(-c3cscn3)nc2c1,1.13
19,CCCNCC(O)COc1ccccc1C(=O)CCc1ccccc1 (centres undefined),1.16
20,Cc1cn([C@H]2C[C@H](N=[N+]=[N-])[C@@H](CO)O2)c(=O)[nH]c1=O,1.1
21,COc1ccccc1OCC(O)COC(N)=O (centres undefined),0.96
22,OC(CCN1CCCC1)(c1ccccc1)C1CCCCC1 (centres undefined),0.63
23,O=C1C(CCS(=O)c2ccccc2)C(=O)N(c2ccccc2)N1c1ccccc1 (centres undefined),0.57
24,COC(=O)Nc1nc2ccc(C(=O)c3ccccc3)cc2[nH]1,0.9
25,NCc1ccc(S(N)(=O)=O)cc1,0.88
26,Clc1ccc2c(c1)C(N1CCNCC1)=Nc1ccccc1O2,0.82
27,CC(C)(C)NCC(O)COc1cccc2c1C[C@H](O)[C@H](O)C2 (some centres undefined),0.46
28,NS(=O)(=O)c1cc2c(cc1Cl)NC=NS2(=O)=O,0.96
